Laboratory results from PubChem BioAssay (Tox21).
Unmarked numbers belong to inactive results. Calls follow the shape of the full dose curve. Inconclusive results are not listed.

target: Muscarinic acetylcholine receptor M1 (Homo sapiens) (UniProt P11229); experiment: Cholinergic receptor muscarinic 1 (CHRM1) small molecule agonists, cell-based qHTS assay (AID 1963589); conditions: CHRM1-CHO cells, agonist mode, calcium flux fluorescence; series mostly up to 76.8 µM; activation: at the top concentration; also: nearly all actives have a fitted effect of over 35% in size
Sequence (P11229 whole entry, looked up): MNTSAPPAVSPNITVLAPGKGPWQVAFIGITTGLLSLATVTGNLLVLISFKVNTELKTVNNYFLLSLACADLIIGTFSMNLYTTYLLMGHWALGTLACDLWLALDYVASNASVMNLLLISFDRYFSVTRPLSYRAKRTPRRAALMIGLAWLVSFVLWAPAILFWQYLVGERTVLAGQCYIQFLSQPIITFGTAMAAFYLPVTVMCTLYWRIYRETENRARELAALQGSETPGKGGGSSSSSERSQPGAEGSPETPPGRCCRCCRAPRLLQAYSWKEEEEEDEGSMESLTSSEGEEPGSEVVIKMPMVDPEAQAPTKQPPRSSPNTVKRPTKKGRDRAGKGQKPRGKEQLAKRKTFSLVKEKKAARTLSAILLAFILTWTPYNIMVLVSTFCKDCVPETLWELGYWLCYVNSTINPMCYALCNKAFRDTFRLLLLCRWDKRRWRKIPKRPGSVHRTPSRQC
Summary of the method: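 Calcium flux read-out: kinetic fluorescence at 1 sec intervals after pin-tool compound addition to dye-loaded CHRM1-CHO cells (human M1). Agonist mode; 15 concentrations tested in triplicate independent runs.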
% is scaled to controls: 0 for no effect and ±100 for the full control effect.

Row | SMILES | activation
1 | CC(=O)c1ccc2c(c1)Cc1ccccc1-2 | -1.06%
2 | C=CCc1cc(S(=O)(=O)c2ccc(O)c(CC=C)c2)ccc1O | 3.89%
3 | CCCCOc1ccc(CC(=O)NO)cc1 | -0.55% [at 35.3 µM]
4 | CC(C)=CC=O | -0.103%
5 | CCC(C)(C)OC | 0.293%
6 | CC(=O)CCC1=C(C)CCCC1(C)C | 0.258%
7 | CCCCCC(C)O (stereo not given) | 0.214%
8 | CC(C)(C)C(O)/C=C/c1ccc2c(c1)OCO2 (stereo not given) | 0.416% [at 35.3 µM]
9 | C=C(C)C(=O)OCc1ccccc1 | 0.2%
10 | O=C(Cl)c1cccc([N+](=O)[O-])c1 | -0.0914%
11 | CN1CC(=O)N2[C@H](c3ccc4c(c3)OCO4)c3[nH]c4ccccc4c3C[C@@H]2C1=O | 0.21% [at 35.3 µM]
12 | CCCc1nc(C)c2c(=O)[nH]c(-c3cc(S(=O)(=O)N4CCN(CC)CC4)ccc3OCC)nn12 | -0.309% [at 35.3 µM]
13 | Cc1ccc(OC(=O)CC(C)C)cc1 | -0.288%
14 | C=C(C)C(=O)OCCOCCOC(=O)C(=C)C | -0.945%
15 | O=C(Nc1cccc(Cl)c1)OCC#CCCl | -0.398%
16 | CCNC(=O)NCc1cccc(Cl)c1 | -0.207% [at 35.3 µM]
17 | O=C1CCCCCO1 | -0.0872%
18 | CCOC(=O)CC(=O)c1ccccc1 | 5.71%
19 | CO/N=C(/C(=O)N[C@@H]1C(=O)N2C(C(=O)[O-])=C(C[n+]3ccn4ncccc43)CS[C@H]12)c1nsc(N)n1 | -0.26% [at 35.3 µM]
20 | O=C1CCCCC1C1CCCCC1 (stereo not given) | 0.0942%
21 | N#Cc1ccccc1O | -0.156%
22 | O=C1NCC2(CCN(CCc3ccccc3)CC2)O1 | 1.76% [at 35.3 µM]
23 | CN(C)C(=O)Nc1ccccc1 | -0.0176%
24 | Nc1ccc(Oc2ccc(N)c(N)c2)cc1 | 0.113%
25 | CC(C)COC(=O)CCCCC(=O)OCC(C)C | 0.689%

test system: not listed separately; experiment: cAMP Responsive Elements (CRE) small molecule agonists, cell-based qHTS assay (AID 1963590); conditions: CRE-bla HEK293T, beta-lactamase FRET ratio, 3 h; series mostly up to 92.4 µM; activation: at the top concentration
Summary of the method: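 Beta-lactamase reporter readout: LiveBLAzer B/G FRET substrate, 2 h at room temperature, added after 3 h compound treatment of CRE-bla HEK 293T cells at 37 C/5% CO2.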

Row | SMILES | activation
26 | CC[C@H](C)C(=O)O[C@H]1C[C@H](O)C=C2C=C[C@H](C)[C@H](CC[C@@H](O)C[C@@H](O)CC(=O)O)[C@H]21 | 1.79%
27 | Cn1c(=O)c2c(ncn2CC2OCCO2)n(C)c1=O | -0.746% [at 42.5 µM]
28 | C=CCc1cc(S(=O)(=O)c2ccc(O)c(CC=C)c2)ccc1O | 13.2%
29 | CCCCOc1ccc(CC(=O)NO)cc1 | -0.679% [at 42.5 µM]
30 | CC(C)=CC=O | -0.345%
31 | CCC(C)(C)OC | -0.15%
32 | CC(=O)CCC1=C(C)CCCC1(C)C | -0.235%
33 | CCN1CCN(C(=O)N[C@@H](C(=O)N[C@@H]2C(=O)N3[C@@H]2SC(C)(C)[C@H]3C(=O)O)c2ccccc2)C(=O)C1=O | 0.948% [at 42.5 µM]
34 | CCCCCC(C)O (stereo not given) | -0.0118%
35 | CC(C)(C)C(O)/C=C/c1ccc2c(c1)OCO2 (stereo not given) | 4.03% [at 42.5 µM]
36 | C=C(C)C(=O)OCc1ccccc1 | -0.121%
37 | O=C(Cl)c1cccc([N+](=O)[O-])c1 | -1.07%
38 | COc1ccnc(CS(=O)c2nc3ccc(OC(F)F)cc3[nH]2)c1OC (stereo not given) | -1.71% [at 42.5 µM]
39 | Cc1ccc(OC(=O)CC(C)C)cc1 | 0.498%
40 | Nc1ccn([C@@H]2O[C@H](CO)[C@@H](O)[C@@H]2O)c(=O)n1 | 0.479%
41 | CN1C(C(=O)Nc2ccccn2)=C(O)c2sccc2S1(=O)=O | -4.8% [at 42.5 µM]
42 | O=C(O)CO | -0.211%
43 | CCNC(=O)NCc1cccc(Cl)c1 | -0.731% [at 42.5 µM]
44 | O=C1CCCCCO1 | -1.15%
45 | COc1nc(C)nc(Cl)c1NC1=NCCN1 | -0.0414% [at 42.5 µM]
46 | CCOC(=O)CC(=O)c1ccccc1 | -0.427%
47 | CO/N=C(/C(=O)N[C@@H]1C(=O)N2C(C(=O)[O-])=C(C[n+]3ccn4ncccc43)CS[C@H]12)c1nsc(N)n1 | -0.0081% [at 42.5 µM]
48 | O=C1CCCCC1C1CCCCC1 (stereo not given) | 2.38%
49 | N#Cc1ccccc1O | 2.41%
50 | O=C1NCC2(CCN(CCc3ccccc3)CC2)O1 | -0.909% [at 42.5 µM]
51 | CN(C)C(=O)Nc1ccccc1 | -0.311%
52 | CC(C)CO | -0.202%
53 | CC[C@H]1OC(=O)[C@H](C)[C@@H](O[C@H]2C[C@@](C)(OC)[C@@H](O)[C@H](C)O2)[C@H](C)[C@@H](O[C@@H]2O[C@H](C)C[C@H](N(C)C)[C@H]2O)[C@](C)(O)C[C@@H](C)/C(=N\OCOCCOC)[C@H](C)[C@@H](O)[C@]1(C)O | 2.32% [at 42.5 µM]
54 | Nc1ccc(Oc2ccc(N)c(N)c2)cc1 | 0.314%
55 | CC(C)COC(=O)CCCCC(=O)OCC(C)C | -0.0508%
